The full list was thinned out, with the strongest signals kept by preference.
Key:
Experiment in all cases: glycan array binding signal (z-score within array); higher = stronger binding
Conditions in all cases: glycan notation: IUPAC condensed, linker removed
[1] = biological target: Fuc(a1-2)Gal(b1-4)GlcNAc(b1-6)GalNAc
Outline: (§1)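 The binding signal is a Z-score computed within each array. Data were drawn from 3228 arrays in the Consortium for Functional Glycomics database, restricted to those with a known protein sequence. Scores were averaged over arrays of the same protein sequence at different concentrations or buffers, and over linkers, and negative values can be taken as non-binding.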

[2] = biological target: Fuc(a1-2)[Gal(a1-3)]Gal(b1-3)GalNAc
Outline: as §1

[3] = biological target: Fuc(a1-2)[Gal(a1-3)]Gal(b1-3)GlcNAc
Outline: as §1

[4] = biological target: Fuc(a1-2)[Gal(a1-3)]Gal(b1-3)GlcNAc(b1-2)Man(a1-3)[Fuc(a1-2)[Gal(a1-3)]Gal(b1-3)GlcNAc(b1-2)Man(a1-6)]Man(b1-4)GlcNAc(b1-4)[Fuc(a1-6)]GlcNAc
Outline: as §1

[5] = biological target: Fuc(a1-2)[Gal(a1-3)]Gal(b1-4)GlcNAc(b1-3)[Fuc(a1-2)[Gal(a1-3)]Gal(b1-4)GlcNAc(b1-6)]GalNAc
Outline: as §1

[6] = biological target: Fuc(a1-2)[GalNAc(a1-3)]Gal(b1-4)GlcNAc(b1-3)[Fuc(a1-2)[GalNAc(a1-3)]Gal(b1-4)GlcNAc(b1-6)]GalNAc
Outline: as §1

[7] = biological target: Fuc(a1-3)[Gal(b1-4)]GlcNAc(b1-3)Gal(b1-4)[Fuc(a1-3)]GlcNAc(b1-3)Gal(b1-4)[Fuc(a1-3)]GlcNAc
Outline: as §1

[8] = biological target: Gal(a1-3)Gal(b1-3)[Fuc(a1-4)]GlcNAc(b1-2)Man(a1-3)[Gal(a1-3)Gal(b1-3)[Fuc(a1-4)]GlcNAc(b1-2)Man(a1-6)]Man(b1-4)GlcNAc(b1-4)GlcNAc
Outline: as §1

[9] = biological target: Gal(b1-3)GalNAc(b1-3)Gal(a1-4)Gal(b1-4)Glc
Outline: as §1

[10] = biological target: Gal(b1-3)GlcNAc(a1-3)Gal(b1-4)GlcNAc
Outline: as §1

[11] = biological target: Gal(b1-3)GlcNAc(b1-2)Man(a1-3)[GlcNAc(b1-4)][Gal(b1-3)GlcNAc(b1-2)Man(a1-6)]Man(b1-4)GlcNAc(b1-4)GlcNAc
Outline: as §1

[12] = biological target: Gal(b1-3)GlcNAc(b1-3)Gal(b1-4)Glc
Outline: as §1

[13] = biological target: Gal(b1-3)[Fuc(a1-4)]GlcNAc(b1-2)Man
Outline: as §1

[14] = biological target: Gal(b1-3)[Neu5Ac(a2-6)]GlcNAc(b1-4)Gal(b1-4)Glc
Outline: as §1

Gal(b1-4)GlcNAc = biological target: Gal(b1-4)GlcNAc
Outline: as §1

[15] = biological target: Gal(b1-4)GlcNAc(b1-2)Man(a1-6)[GlcNAc(b1-2)Man(a1-3)]Man(b1-4)GlcNAc(b1-4)GlcNAc
Outline: as §1

[16] = biological target: Gal(b1-4)GlcNAc(b1-2)[Gal(b1-4)GlcNAc(b1-4)]Man(a1-3)[GlcNAc(b1-4)][Gal(b1-4)GlcNAc(b1-2)Man(a1-6)]Man(b1-4)GlcNAc(b1-4)GlcNAc
Outline: as §1

[17] = biological target: Gal(b1-4)GlcNAc(b1-3)Gal(b1-4)GlcNAc(b1-3)Gal(b1-4)GlcNAc(b1-2)Man(a1-3)[Gal(b1-4)GlcNAc(b1-3)Gal(b1-4)GlcNAc(b1-3)Gal(b1-4)GlcNAc(b1-2)Man(a1-6)]Man(b1-4)GlcNAc(b1-4)[Fuc(a1-6)]GlcNAc
Outline: as §1

[18] = biological target: Gal(b1-4)GlcNAc(b1-3)Gal(b1-4)GlcNAc(b1-3)Gal(b1-4)GlcNAc(b1-3)Gal(b1-4)GlcNAc(b1-2)Man(a1-3)[Gal(b1-4)GlcNAc(b1-3)Gal(b1-4)GlcNAc(b1-3)Gal(b1-4)GlcNAc(b1-3)Gal(b1-4)GlcNAc(b1-2)Man(a1-6)]Man(b1-4)GlcNAc(b1-4)[Fuc(a1-6)]GlcNAc
Outline: as §1

[19] = biological target: Gal(b1-4)GlcNAc(b1-3)Gal(b1-4)GlcNAc(b1-3)Gal(b1-4)GlcNAc(b1-3)Gal(b1-4)GlcNAc(b1-2)[Gal(b1-4)GlcNAc(b1-3)Gal(b1-4)GlcNAc(b1-3)Gal(b1-4)GlcNAc(b1-3)Gal(b1-4)GlcNAc(b1-6)]Man(a1-6)[Gal(b1-4)GlcNAc(b1-3)Gal(b1-4)GlcNAc(b1-3)Gal(b1-4)GlcNAc(b1-3)Gal(b1-4)GlcNAc(b1-2)Man(a1-3)]Man(b1-4)GlcNAc(b1-4)[Fuc(a1-6)]GlcNAc
Outline: as §1

[20] = biological target: Gal(b1-4)GlcNAc(b1-3)Gal(b1-4)GlcNAc(b1-3)Gal(b1-4)GlcNAc(b1-3)Gal(b1-4)GlcNAc(b1-3)Gal(b1-4)GlcNAc(b1-2)Man(a1-3)[Gal(b1-4)GlcNAc(b1-3)Gal(b1-4)GlcNAc(b1-3)Gal(b1-4)GlcNAc(b1-3)Gal(b1-4)GlcNAc(b1-3)Gal(b1-4)GlcNAc(b1-2)Man(a1-6)]Man(b1-4)GlcNAc(b1-4)[Fuc(a1-6)]GlcNAc
Outline: as §1

Gal(b1-6)Gal = biological target: Gal(b1-6)Gal
Outline: as §1

Gal3S(b1-3)GalNAc = biological target: Gal3S(b1-3)GalNAc
Outline: as §1

[21] = biological target: Gal3S(b1-4)[Fuc(a1-3)]Glc6S
Outline: as §1

Gal6S(b1-4)Glc = biological target: Gal6S(b1-4)Glc
Outline: as §1

Gal6S(b1-4)GlcNAc6S = biological target: Gal6S(b1-4)GlcNAc6S
Outline: as §1

GalNAc(b1-4)GlcNAc6S = biological target: GalNAc(b1-4)GlcNAc6S
Outline: as §1

Glc(a1-6)Glc(a1-6)Glc = biological target: Glc(a1-6)Glc(a1-6)Glc
Outline: as §1

GlcA(b1-3)Gal = biological target: GlcA(b1-3)Gal
Outline: as §1

[22] = biological target: GlcNAc(a1-4)Gal(b1-4)GalNAc
Outline: as §1

[23] = biological target: GlcNAc(b1-2)Man(a1-3)[GlcNAc(b1-4)][GlcNAc(b1-2)Man(a1-6)]Man(b1-4)GlcNAc(b1-4)[Fuc(a1-6)]GlcNAc
Outline: as §1

[24] = biological target: GlcNAc(b1-2)[GlcNAc(b1-4)]Man(a1-3)[GlcNAc(b1-4)][GlcNAc(b1-2)Man(a1-6)]Man(b1-4)GlcNAc(b1-4)GlcNAc
Outline: as §1

[25] = biological target: GlcNAc(b1-2)[GlcNAc(b1-6)]Man(a1-6)[GlcNAc(b1-2)Man(a1-3)]Man(b1-4)GlcNAc(b1-4)[Fuc(a1-6)]GlcNAc
Outline: as §1

[26] = biological target: GlcNAc(b1-3)Gal(b1-4)GlcNAc(b1-2)[GlcNAc(b1-3)Gal(b1-4)GlcNAc(b1-6)]Man(a1-6)[GlcNAc(b1-3)Gal(b1-4)GlcNAc(b1-2)Man(a1-3)]Man(b1-4)GlcNAc(b1-4)GlcNAc
Outline: as §1

[27] = biological target: GlcNAc(b1-3)Gal(b1-4)GlcNAc(b1-3)Gal(b1-4)GlcNAc(b1-2)Man(a1-3)[GlcNAc(b1-3)Gal(b1-4)GlcNAc(b1-3)Gal(b1-4)GlcNAc(b1-2)Man(a1-6)]Man(b1-4)GlcNAc(b1-4)GlcNAc
Outline: as §1

[28] = biological target: GlcNAc(b1-3)Gal(b1-4)GlcNAc(b1-3)[GlcNAc(b1-3)Gal(b1-4)GlcNAc(b1-3)]GalNAc
Outline: as §1

Kdn(a2-6)Gal(b1-4)GlcNAc = biological target: Kdn(a2-6)Gal(b1-4)GlcNAc
Outline: as §1

[29] = biological target: Neu5Ac(a2-3)Gal(b1-3)GlcNAc(b1-6)GalNAc
Outline: as §1

[30] = biological target: Neu5Ac(a2-3)Gal(b1-3)GlcNAc6S
Outline: as §1

[31] = biological target: Neu5Ac(a2-3)Gal(b1-3)[Neu5Ac(a2-6)]GlcNAc(b1-3)[Fuc(a1-3)[Gal(b1-4)]GlcNAc(b1-6)]Gal(b1-4)Glc
Outline: as §1

Neu5Ac(a2-3)Gal(b1-4)Glc = biological target: Neu5Ac(a2-3)Gal(b1-4)Glc
Outline: as §1

[32] = biological target: Neu5Ac(a2-3)Gal(b1-4)GlcNAc(b1-3)Gal(b1-3)GlcNAc
Outline: as §1

[33] = biological target: Neu5Ac(a2-3)Gal(b1-4)GlcNAc(b1-6)[Gal(b1-3)]GalNAc
Outline: as §1

Neu5Ac(a2-3)GalNAc = biological target: Neu5Ac(a2-3)GalNAc
Outline: as §1

[34] = biological target: Neu5Ac(a2-6)Gal(b1-4)GlcNAc(b1-2)Man(a1-3)Man(b1-4)GlcNAc(b1-4)GlcNAc
Outline: as §1

[35] = biological target: Neu5Ac(a2-8)Neu5Ac(a2-3)Gal(b1-3)GalNAc(b1-4)[Neu5Ac(a2-8)Neu5Ac(a2-3)]Gal(b1-4)Glc
Outline: as §1

[36] = biological target: Neu5Ac(a2-8)Neu5Ac(a2-8)Neu5Ac
Outline: as §1

[37] = biological target: Neu5Gc(a2-3)Gal(b1-4)GlcNAc
Outline: as §1

B1: Sebin1 (Coprinopsis cinerea), A8PEE3 (protein)
chain: MTSPFYAHIHNVQDDNTWRFTLIFANRATADEWWRAISEAPANTSIAKSITRVTPQYYTHDVNIWNIWNFFADGNIKSISERFRGRLFIVLENDRGGRGITVIPPVPIVDHVSGNWFYIRSKTAPHLFWYYDERRSSIYASKEKRTRFKISIRNPSSQTPKNAIMINTDDVTIHIKENLYVGVDNNLGHIIPTRAYRTFKFGELESGAIAGFDVVENIEERCSSTFDGASLSISGPDSSSPGEPWELV
glycan array binding signal (z-score) [1]: 4.71
glycan array binding signal (z-score) [2]: -0.147
glycan array binding signal (z-score) [3]: -0.29
glycan array binding signal (z-score) [4]: 2.8
glycan array binding signal (z-score) [5]: 3.52
glycan array binding signal (z-score) [6]: 1.28
glycan array binding signal (z-score) [7]: -0.039
glycan array binding signal (z-score) [8]: 2.45
glycan array binding signal (z-score) [9]: 0.187
glycan array binding signal (z-score) [10]: -0.485
glycan array binding signal (z-score) [11]: 2.39
glycan array binding signal (z-score) [12]: -0.671
glycan array binding signal (z-score) [13]: 0.391
glycan array binding signal (z-score) [14]: 0.647
glycan array binding signal (z-score) (Gal(b1-4)GlcNAc): -0.703
glycan array binding signal (z-score) [15]: -0.684
glycan array binding signal (z-score) [16]: 0.136
glycan array binding signal (z-score) [17]: 13.4
glycan array binding signal (z-score) [18]: 6.4
glycan array binding signal (z-score) [19]: 2.44
glycan array binding signal (z-score) [20]: 2.62
glycan array binding signal (z-score) (Gal(b1-6)Gal): 0.332
glycan array binding signal (z-score) (Gal3S(b1-3)GalNAc): -0.501
glycan array binding signal (z-score) [21]: 0.696
glycan array binding signal (z-score) (Gal6S(b1-4)Glc): 0.006
glycan array binding signal (z-score) (Gal6S(b1-4)GlcNAc6S): 0.222
glycan array binding signal (z-score) (GalNAc(b1-4)GlcNAc6S): 0.053
glycan array binding signal (z-score) (Glc(a1-6)Glc(a1-6)Glc): -0.354
glycan array binding signal (z-score) (GlcA(b1-3)Gal): -0.505
glycan array binding signal (z-score) [22]: -0.32
glycan array binding signal (z-score) [23]: -0.296
glycan array binding signal (z-score) [24]: 2.33
glycan array binding signal (z-score) [25]: -0.058
glycan array binding signal (z-score) [26]: -0.792
glycan array binding signal (z-score) [27]: 0.145
glycan array binding signal (z-score) [28]: -0.696
glycan array binding signal (z-score) (Kdn(a2-6)Gal(b1-4)GlcNAc): -0.282
glycan array binding signal (z-score) [29]: -0.335
glycan array binding signal (z-score) [30]: -0.146
glycan array binding signal (z-score) [31]: -0.727
glycan array binding signal (z-score) (Neu5Ac(a2-3)Gal(b1-4)Glc): 3.86
glycan array binding signal (z-score) [32]: -0.415
glycan array binding signal (z-score) [33]: 2.49
glycan array binding signal (z-score) (Neu5Ac(a2-3)GalNAc): -0.458
glycan array binding signal (z-score) [34]: -0.4
glycan array binding signal (z-score) [35]: -0.152
glycan array binding signal (z-score) [36]: -0.546
glycan array binding signal (z-score) [37]: -0.074
